Test results from PubChem BioAssay (EPA / NIEHS).
Inconclusive results are not listed. More than one record can exist for a structure, and the calls need not agree. Calls of active or inactive are those of the source. How the source made its calls, unless noted: active means hit-call score of the fitted dose curve at least 0.9, where 1 is the maximum; inactive means score below 0.9.

Key:
[1] = IUF_NPC2b_neuronal_migration_120hr: Leibniz Research Institute for Environmental Medicine (IUF) 120-hour Neural Progenitor Cell Migration Assay for Neuron Migration (NPC2b) (AID 2284300)
Procedure, shortened: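 Read-out is mean distance from sphere edge to each TUBB3-positive neuron at 120 h, expressed relative to radial glia migration distance and to DMSO baseline. Single 0.3 mm human NPC spheres differentiated on laminin under continuous compound exposure.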

[2] = IUF_NPC3_neuronal_differentiation_120hr: Leibniz Research Institute for Environmental Medicine (IUF) 120-hour Neuronal Differentiation Assay (NPC3) (AID 2284301)
Procedure, shortened: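 hNPC spheres, PDL/laminin, DMEM/F12 3:1 + 1% N2, 37C, 5% CO2; 7 concentrations + solvent control, 5 d exposure, half-change day 3. Fix 120 h; TUBB3/Hoechst ICC, CNN neuron calling; % neurons vs nuclei, DMSO-normalized.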

[3] = IUF_NPC4_neurite_length_120hr: Leibniz Research Institute for Environmental Medicine (IUF) 120-hour Neuronal Morphology Assay for Neurite Length (NPC4) (AID 2284302)
Procedure, shortened: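 hNPC spheres (0.3 mm, fetal brain GW 16-19) on PDL/laminin, DMEM:F12 3:1 + 1% N2, 37C 5% CO2; 7 concs + solvent control, day 0-5, half medium change d3; fix 120 h, TUBB3 ICC, mean neurite length um vs DMSO.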

[4] = IUF_NPC5_oligodendrocyte_differentiation_120hr: Leibniz Research Institute for Environmental Medicine (IUF) 120-hour Oligodendrocyte Differentiation Assay (NPC5) (AID 2284304; active means hit-call score of the fitted dose curve at least 0.9, where 1 is the maximum;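 further: primary human fetal neural progenitor spheres plated to migrate and differentiate; share of O4-positive cells among Hoechst nuclei found by CNN image analysis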)
Procedure, shortened: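 Oligodendrocyte differentiation was scored after 120 h as the O4-positive share of Hoechst-stained nuclei across the neurosphere migration area, using a trained convolutional neural network on high-content fluorescence images. Human fetal neural progenitor spheres were dosed from day 0, normalised to DMSO.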

[5] = IUF_NPC4_neurite_area_120hr: Leibniz Research Institute for Environmental Medicine (IUF) 120-hour Neuronal Morphology Assay for Neurite Area (NPC4) (AID 2284305; active means hit-call score of the fitted dose curve at least 0.9, where 1 is the maximum)
Procedure, shortened: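 hNPC spheres on PDL/laminin, N2 medium, 37C/5% CO2; dosed day 0, half-medium refresh day 3; fixed 120 h; TUBB3/Hoechst ICC, high-content imaging; neurite area = mean pixels per neuron (nuclei excluded); DMSO baseline, max 0.1%.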

[6] = IUF_NPC2-5_cytotoxicity_72hr: Cytotoxicity Assessment at 72 hours in the Leibniz Research Institute for Environmental Medicine (IUF) Neural Progenitor Cell Migration and Differentiation Assay for Cytotoxicity (NPC2-5) (AID 2284306; active means hit-call score of the fitted dose curve at least 0.9, where 1 is the maximum;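 further: LDH release into supernatant measured by resorufin fluorescence marking membrane damage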)
Procedure, shortened: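 hNPC spheres (0.3 mm), PDL/laminin, DMEM/F12 3:1 + 1% N2; cpd from d0, 7 concs + SC, DMSO max 0.1%; half-medium refresh d3. Readout: supernatant LDH via resorufin fluorescence (RFU), 72 h; gain-of-signal fit.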

[7] = IUF_NPC2-5_cytotoxicity_120hr: Cytotoxicity Assessment at 120 hours in the Leibniz Research Institute for Environmental Medicine (IUF) Neural Progenitor Cell Migration and Differentiation Assay (NPC2-5) (AID 2284307; active means hit-call score of the fitted dose curve at least 0.9, where 1 is the maximum;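 on AC50: LDH released into supernatant as membrane damage marker via resorufin fluorescence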)
Procedure, shortened: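 Sphere plating starts differentiation and exposure together at day 0. Compound solution is half-replaced on day 3. At 120 h, medium supernatant is taken for an LDH membrane-integrity read based on resazurin reduction to resorufin fluorescence.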

[8] = IUF_NPC2-5_cell_number_120hr: Cell Number Assessment at 120 hours in the Leibniz Research Institute for Environmental Medicine (IUF) Neural Progenitor Cell Migration and Differentiation Assay (NPC2-5) (AID 2284308);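 further: count of Hoechst-stained nuclei in migration zone around plated human neural progenitor spheres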
Procedure, shortened: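 hNPC spheres, one per well, PDL/laminin, N2 medium, 37C, 5% CO2. Dosing day 0 → half-medium change with fresh compound day 3 → fix 120 h. Readout: Hoechst+ nuclei count, migration area; 7 concentrations plus solvent control.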

[9] = IUF_NPC2-5_viability_120hr: Viability Assessment at 120 hours in the Leibniz Research Institute for Environmental Medicine (IUF) Neural Progenitor Cell Migration and Differentiation Assay (NPC2-5) (AID 2284312)
Procedure, shortened: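 Human fetal neural progenitor spheres (0.3 mm) plated on poly-D-lysine/laminin in N2 differentiation medium, exposed 120 h with half-medium refresh at day 3. Viability by alamar blue resazurin fluorescence; 7 concentrations, DMSO max 0.1%.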

[10] = CCTE_Deisenroth_5AR_NBTE_donor: CCTE's 5alpha-reductase NanoBRET Target Engagement Assay […], Deisenroth Lab (AID 2284319); details: actives raise or lower the signal
Procedure, shortened: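 HEK293T cells were reverse transfected with an SRD5A2-NanoLuc vector for 20 h, exposed to test chemical (8 points, 10 nM - 29.9 uM) for 3 h, then testosterone tracer for 2 h more. Donor luminescence (460 nm) was read; bidirectional fit versus DMSO.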

[11] = CCTE_Deisenroth_5AR_NBTE_acceptor: CCTE's 5alpha-reductase NanoBRET Target Engagement Assay - Autofluorescence Screen, Deisenroth Lab (AID 2284321); details: actives raise or lower the signal;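 further: compound fluorescence in the acceptor channel under 460 nm excitation flags autofluorescence artifacts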
Procedure, shortened: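 Acceptor fluorescence intensity was read as an artifact-detection endpoint. Test chemicals at an assumed nominal 100 uM were excited at 460 nm across three independent runs. Activity was fitted bidirectionally against DMSO.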

SRD5A2 (gene 6716) = assay: CCTE_Deisenroth_5AR_NBTE_ratio: CCTE's 5alpha-reductase NanoBRET Target Engagement Assay - Ratio, Deisenroth Lab (AID 2284322); details: actives raise or lower the signal
Procedure, shortened: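 HEK293T cells transiently expressing an SRD5A2-NanoLuc fusion (20 h post-transfection) were exposed to test chemical (10 nM - 29.9 uM, 8 points) for 3 h, then testosterone tracer for a further 2 h. Acceptor/donor BRET ratio was fitted bidirectionally against DMSO baseline.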

IYD (gene 389434) = assay: CCTE_GLTED_hIYD: CCTE's human Iodotyrosine Deiodinase (xIYD) Inhibition Assay, Great Lakes Toxicology and Ecology Division (GLTED) Lab (AID 2284317; active means hit-call score of the fitted dose curve at least 0.9, where 1 is the maximum;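 further: cell-free human IYD enzyme made in baculovirus insect cells; iodide freed from monoiodotyrosine measured by cerium arsenite color change at 420 nm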)
Procedure, shortened: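 In the IYD assay, iodide released from MIT by insect-cell-expressed human enzyme was quantified after 3 h via Sandell-Kolthoff rate at 420 nm, with plate-wise normalization to MNT and solvent controls.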

[12] = CCTE_Mundy_HCI_iCellGluta_NOG_NeuriteLength: CCTE's Neurite Outgrowth Assay in iCellGluta cells for Neurite Length, Mundy Lab (AID 2284318; active means hit-call score of the fitted dose curve at least 0.9, where 1 is the maximum)
Procedure, shortened: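 Automated high-content imaging of betaIII-tubulin (Alexa Fluor-488) and Hoechst-stained cells gave neurite length, normalized to the DMSO baseline.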

CD69, CD69 (gene 969) = assay: BSK_LPS_CD69: BioMAP Diversity Plus: LPS Assay for CD69 Biomarker Activity (AID 2284303); details: primary human HUVEC with PBMC
Procedure, shortened: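 CD69 surface levels were read by ELISA after 24 h chemical treatment of an LPS-stimulated HUVEC plus PBMC co-culture; positive-direction fit against DMSO vehicle.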

TTR (gene 7276) = assay: CCTE_GLTED_hTTR_0.5uM: CCTE's human Transthyretin (hTTR) Inhibition Assay, with 0.5uM TTR, Great Lakes Toxicology and Ecology Division (GLTED) Lab (AID 2284320)
Procedure, shortened: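 Probe (ANSA) displacement from 0.5 uM human transthyretin was followed by fluorescence (ex 380, em 475) after a 2 h incubation with chemical. Activity was scored as signal loss and fitted positively relative to DMSO.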

Measured: AC50

O=P(Oc1ccccc1)(Oc1ccccc1)Oc1ccccc1
inactive: [1] | [2] | [3] | [4] | [5] | [6] | [7] | [8] | [9]

O=P(OCC(Br)CBr)(OCC(Br)CBr)OCC(Br)CBr (stereo unspecified)
inactive: [10] | [11]
active: SRD5A2 (gene 6716) 26.8 µM

O=c1ssc(Cl)c1Cl
inactive: IYD (gene 389434)

CCOc1ccc(C(C)(C)COCc2cccc(Oc3ccccc3)c2)cc1
not listed: [10] | [11] | SRD5A2 (gene 6716) | IYD (gene 389434) | CD69, CD69 (gene 969) | TTR (gene 7276)
inactive: all other assays above

CC1(C)CN=C(NN=C(/C=C/c2ccc(C(F)(F)F)cc2)/C=C/c2ccc(C(F)(F)F)cc2)NC1
active: [10] 50 µM | [11] 50 µM | SRD5A2 (gene 6716) 50 µM

OCC(F)(F)OC(F)(F)C(F)(F)OC(F)(F)CO
inactive: CD69, CD69 (gene 969)
active: TTR (gene 7276) 40.1 µM

C=CC(=O)OCC(F)(F)C(F)F
active: CD69, CD69 (gene 969) 43.8 µM | TTR (gene 7276) 56.8 µM
inactive: CD69, CD69 (gene 969)

COC(=O)C(F)(F)C(F)(F)OC(F)(C(F)(F)F)C(F)(F)OC(F)=C(F)F (stereo unspecified)
active: TTR (gene 7276) 0.977 µM
inactive: CD69, CD69 (gene 969)

O=C(O)C(F)(F)C(F)(F)C(=O)O
inactive: CD69, CD69 (gene 969)

CCOP(=S)(OCC)SCSCC
not listed: IYD (gene 389434) | CD69, CD69 (gene 969) | TTR (gene 7276)
inactive: all other assays above

O=C(O)C=CC(F)(C(F)(F)F)C(F)(F)F
active: TTR (gene 7276) 9.44 µM
inactive: CD69, CD69 (gene 969) | [12]

CCCCC(CC)COP(=O)(Oc1ccccc1)Oc1ccccc1 (stereo unspecified)
inactive: [1] | [2] | [3] | [4] | [5] | [6] | [7] | [8] | [9]

CC(C)(C)c1ccccc1OP(=O)(Oc1ccccc1)Oc1ccccc1
active: [4] 4.35 µM | [7] 1.98 µM
inactive: [1] | [2] | [3] | [5] | [6] | [8] | [9]

O=C(O)C1C(C(=O)O)C2(Cl)C(Cl)=C(Cl)C1(Cl)C2(Cl)Cl (stereo unspecified)
inactive: [10] | [11] | SRD5A2 (gene 6716)
